Screens (PubChem BioAssay)
Most compounds without a hit are left out; they make up all but 19% or so of the library.
BCR signal inh: qHTS Assay to Find Inhibitors of Chronic Active B-Cell Receptor Signaling; ABC-DLBCL IkBa-CBG/CBR reporter, luminescence ratio, 4 h; Potency, µM (top dose mostly 46.1 µM), for the others: top-dose activity change, negative = inhibition, most hits filed as inhibitors; actives 0.05% (n = 340,000); AID 493014, 2011; active = well fitted inhibition curve with a large enough effect in the signal ratio, with a control signal flat, not every such curve was filed as active; inconclusive = small, poorly fitted or top-dose-only effect, or effect the other way, or a change in a side signal; the % refers to the signal ratio;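 also: potency is read from the fitted curve at half-maximal effect; plate controls were basal doxycycline-induced cells for no effect and cells given 10 µM MG132 for full effect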
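Cell line TMD8 (human ABC DLBCL), stably expressing tet-inducible CBG68-IkBa fusion and CBR; IMDM/0.5% FBS; cpd up to 46 uM; dox induction, 4 h, 37C/5% CO2; dual luminescence; green/red ratio; MG132 control.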
IL1B secr inh: qHTS for Inhibitors of Inflammasome Signaling: IL-1-beta AlphaLISA Primary Screen | THP-1 LPS/ATP IL-1B secretion, AlphaLISA, 16 h; hits give low values | activity change, % at 57.5 µM | actives 4.7% (n = 360,000); in the data active = activity change below about -50%; inconclusive = mostly about -30% to -49%; also: % is scaled to controls: 0 for no effect and ±100 for the full control effect
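Secreted IL-1B measured by AlphaLISA bead assay after 16 h compound exposure of THP-1 cells; compounds (final up to 57.5 uM) added 1 h before LPS (250 ng/mL) and ATP (1.25 mM) stimulation; lower signal means less secretion.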
SW480 rerep: A quantitative high throughput screen for small molecules that induce DNA re-replication in SW480 colon adenocarcinoma cells | SW480 DNA re-replication, Hoechst DNA content imaging, 48 h | Potency, µM (highest dose often 46.1 µM), without a hit: top-dose re-replication activation, actives largely listed as activators | actives 1.8% (n = 340,000); also: potency is read from the fitted curve at half-maximal effect; % of control where 0% means no effect; nearly all actives have a fitted effect of over 55% in size
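Compounds, transferred as 23 nL by pin tool, were incubated with cells for 48 hr; DNA content per nucleus was then quantified by Hoechst staining and fluorescence plate imaging.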
DT40 TDP1 CPT: qHTS for Inhibitors of human tyrosyl-DNA phosphodiesterase 1 (TDP1): qHTS in cells in presence of CPT; chicken DT40 Tdp1-/-;hTDP1 cells + 20 nM CPT, ATP luminescence, 48 h; Potency, µM (highest dose often 46.2 µM), for inactives: at the highest dose activity change, negative = growth inhibition, usual class: inhibitors; AID 686979, 2013; actives 12% (n = 420,000); also: potency is read from the fitted curve at half-maximal effect; % is scaled to controls: 0 for no effect and ±100 for the full control effect; nearly all actives have a fitted effect of over 55% in size
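Chicken DT40 Tdp1-/- cells stably complemented with human TDP1 were seeded at 400 cells/well in medium containing 20 nM camptothecin, exposed to pin-transferred compounds, and grown at 37 °C for at least 48 hr. Viability was read as ATP luminescence.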
MCF10A rereplic: A quantitative high throughput screen for small molecules that induce DNA re-replication in MCF 10a normal breast cells; actives 2.9% (n = 350,000); MCF 10A DNA re-replication, Hoechst nuclear intensity, 48 h; Potency, µM (top dose mostly 46.1 µM), for the others: at the top dose activity, positive = re-replication, actives largely listed as activators; also: potency is read from the fitted curve at half-maximal effect; % of control where 0% means no effect; nearly all actives have a fitted effect of over 50% in size
DT40 TDP1 no CPT: qHTS for Inhibitors of human tyrosyl-DNA phosphodiesterase 1 (TDP1): qHTS in cells in absence of CPT | DT40 Tdp1-/- hTDP1 cells, no CPT, ATP luminescence, 48 h | Potency, µM (titrated, usually from 46.2 µM), without a hit: top-dose activity change, negative = growth inhibition, hits mostly inhibitors | actives 15% (n = 420,000); also: potency is read from the fitted curve at half-maximal effect; % is scaled to controls: 0 for no effect and ±100 for the full control effect; nearly all actives have a fitted effect of over 55% in size
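Seeded 400 DT40-hTDP1 cells/well (vehicle DMSO, no 20 nM CPT); pinned compounds; ≥48 hr at 37 °C; CellTiter-Glo luminescence as viability measure.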
The depositor's hits bear a star; u = inconclusive; x = not tested or not shown; [ ] = another dose, or the depositor's remark. Unless noted, calls follow the shape of the dose curve; as a rule, active = well fitted curve in the direction sought with a large enough effect; inconclusive = small, poorly fitted or top-dose-only effect, or another doubt; inactive = no such curve, though single readings can be large; an effect the other way counts as inactive or inconclusive.

SMILES | BCR signal inh | IL1B secr inh | SW480 rerep | DT40 TDP1 CPT | MCF10A rereplic | DT40 TDP1 no CPT
O=C(CN1C(=O)NC2(CCCc3ccccc32)C1=O)N1CCCCC1 (configuration not stated) | -4.3% | 13.3 | -4.6% | 4.0% | -0.8% | 0.0%
Cc1cc(C)nc(SCC(=O)Nc2ccc(S(=O)(=O)NC(C)(C)C)cc2)n1 | -5.4% | 4.7 | 1.0% | 16.4µM* | -3.2% | 14.6µM*
CC(=O)c1cccc(N2C(=O)CC(N3CCN(S(=O)(=O)c4ccc(Cl)cc4)CC3)C2=O)c1 (configuration not stated) | 0.6% | -1.0 | -17.8% | 0.2% | -3.7% | -0.9%
CCCn1c(N)c(C(=O)CN(C)CC(=O)Nc2ccccc2C(F)(F)F)c(=O)[nH]c1=O | u | 11.7 | -3.3% | 14.6µM* | 9.6% | 20.6µM*
CC(=O)c1ccc(N2CCN(C(=O)CCCc3nc4ccccc4s3)CC2)cc1 | 0.6% | 155.9 | -4.0% | 11.6µM* | 18.4µM* | 10.3µM*
CCN(CC(=O)NCc1cccs1)c1ccc(S(=O)(=O)N2CCN(C)CC2)cn1 | -1.2% | 0.9 | -5.1% | -4.5% | -6.5% | -17.4%
O=C(Nc1nc(-c2ccc3c(c2)OCO3)cs1)C1CC1 | u | -0.7 | -3.8% | 2.31µM* | 1.8% | 2.31µM*
O=C1NC2c3c(Cl)sc(Cl)c3C(=O)C2O1 (configuration not stated) | x | -102.7* | u | 20.6µM* | 7.31µM* | 20.6µM*
Cc1ccc(S(=O)(=O)N2CCN(C(=O)COC(=O)CNC(=O)c3ccc(Cl)cc3Cl)CC2)cc1 | -8.2% | 6.5 | 1.8% | 10.0% | 0.3% | -26.1%
CCOc1ncccc1C(=O)NCc1ccc(OC)c(OC)c1 | 13.1% | 0.0 | -5.0% | -15.7% | 0.5% | u
CC(=O)NC(c1ccc(C(C)C)cc1)c1c(O)ccc2ccccc12 (configuration not stated) | x | -74.9* | u | -21.0% | 18.4µM* | u
O=C(O)c1ccc(-n2c(/C=C/c3ccccc3)nc3ccccc3c2=O)cc1 | -13.0% | 11.2 | -5.4% | u | -2.8% | -3.4%
N#C/C(=C(\O)c1cc(Cl)sc1Cl)c1nc2ccccc2[nH]1 | 15.7% | 3.2 | u | u | 20.6µM* | u
COc1ccc(-c2nnc(SCC(=O)Nc3ccc(Cl)cc3)s2)cc1 | x | x | x | -22.8% | x | -19.3%
Cn1nnnc1SCC(=O)Nc1nc(-c2ccccc2)c(-c2ccccc2)o1 | -3.9% | -9.5 | -0.4% | u | u | u
O=C1[C@H]2[C@@H](c3ccc(F)cc3)N3C(=O)N(c4cccc(Cl)c4)C(=O)[C@@]3(Cc3ccc(Cl)cc3)[C@H]2C(=O)N1C1CCCCC1 | 12.8% | -22.9 | 6.0% | 16.4µM* | -1.3% | u
COc1ccc(CCNC(=O)CCc2cn(Cc3ccc(F)cc3)c3ccccc23)cc1OC | x | x | x | u | x | 16.4µM*
COc1ccc(N/C=C/C(=O)c2cc(OC)c(OC)c(OC)c2)cc1 | u | 61.8 | 5.8µM* | 1.03µM* | 5.17µM* | 1.03µM*
Cc1ccc(N2CC(C(=O)Nc3nnc(SCC(=O)N4CCOCC4)s3)CC2=O)cc1 (configuration not stated) | 0.4% | 14.2 | 0.6% | 13.7% | 6.0% | 8.5%
CCOc1cccc(C2c3c(oc4ccc(F)cc4c3=O)C(=O)N2c2cc(C)ccn2)c1 (configuration not stated) | x | x | x | 16.4µM* | x | 23.1µM*
CC(C)C1C(=O)N(Cc2cn(CCC3OCCO3)nn2)CCS(=O)(=O)N1Cc1ccc(-c2ccccc2Cl)cc1 (configuration not stated) | x | u | x | 16.4µM* | x | 14.6µM*
O=C(CSc1nc2cc3ccccc3cc2[nH]1)Nc1cccc(C(F)(F)F)c1 | x | x | x | 18.4µM* | x | 20.6µM*
COC(=O)[C@@]12C[C@@H](CC(=O)NCCC(C)C)C(=O)N(Cc3cccc4ccccc34)C1=CCC(C)(C)C2 | x | -19.8 | x | u | x | 20.6µM*
O=C(NCCc1ccccc1)C1CCC(=O)N(CCCN2CCCC2=O)C1 (configuration not stated) | 1.9% | 3.3 | -15.2% | -11.4% | -2.9% | 23.5%
CC(=O)Nc1ccc(NC(=O)C(C)OC(=O)c2cccc(S(=O)(=O)N3CCCCCC3)c2)cc1 (configuration not stated) | u | u | -3.4% | -24.3% | 0.9% | u
SMILES | BCR signal inh | IL1B secr inh | SW480 rerep | DT40 TDP1 CPT | MCF10A rereplic | DT40 TDP1 no CPT
C=CCNc1nc(C(=O)OCC(=O)Nc2c(Cl)cccc2C(F)(F)F)cs1 | -18.9% | -8.0 | -1.6% | 8.3% | -1.1% | 3.6%
Cc1ccc(Cn2c(SCc3ccc(C(=O)N4CCCCC4)cc3)nc3ccncc32)cc1 | x | x | x | 18.4µM* | x | 8.2µM*
CCn1c(-c2ccco2)nc2ccccc21 | -4.4% | 38.7 | -2.4% | -10.6% | -11.7% | u
Cn1c(=O)c2sc3c(c2n(CC(=O)Nc2ccccc2)c1=O)COC(C)(C)C3 | u | 39.0 | -3.8% | 1.0% | -5.4% | 7.1%
COc1ccc(-c2nnn(CC(=O)N3CCN(c4ccc(F)cc4)CC3)n2)cc1 | -1.6% | -11.7 | 1.7% | -5.2% | -0.3% | 15.0%
O=C(COC(=O)c1cc(Cl)ccc1O)Nc1cc(C(F)(F)F)ccc1N1CCOCC1 | -3.4% | -8.7 | -12.9% | -18.3% | 3.2% | -27.7%
COc1ccc(-n2c(C)cc(C(=O)COC(=O)c3ccc(O)cc3O)c2C)cc1 | u | -9.6 | -2.6% | 8.2µM* | u | 5.17µM*
Cc1nc(SCc2cc(=O)c3cccc(F)c3[nH]2)n[nH]1 | x | x | x | -22.7% | x | -20.9%
Cc1nn(CC(=O)NCCc2cccs2)c(=O)c2cc3ccccc3n12 | -1.5% | -10.5 | 4.5% | -20.7% | -0.2% | -15.8%
O=C(NC(=S)NCc1cccnc1)c1cc(Br)ccc1Cl | -0.5% | -17.4 | 2.1% | -12.1% | 13.4% | -14.2%
CCC(=O)Nc1nc2ccc(NC(=O)c3cc(OC)c(OC)c(OC)c3)cc2s1 | -21.8% | -52.5* | -2.5% | u | u | 20.6µM*
